Data: PubChem BioAssay
Activity calls are given as the source filed them. Unless noted, the rule behind the calls is not given here.

What was measured:
[1] = HepG2 liver cancer cell viability effects, profiling panel, resazurin fluorescence, 24 h, PK04 Diversity Set (AID 1172); conditions: higher = more signal
[2] = basal S. cerevisiae growth modulation, no modifier, primary screen, OD600, strain BY4716, 24 h, basal condition (AID 1173); conditions: OD600, 24 h, higher = more signal, called active from +8 up or from −8 down
[3] = MM1S myeloma cell viability, profiling panel, resazurin fluorescence, basal, 24 h, PK04 Diversity Set (AID 1174); conditions: higher = more signal, called active from +8 up or from −8 down;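 note: MM1S multiple myeloma cell line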
[4] = target: Dihydroorotate dehydrogenase (quinone), mitochondrial (Plasmodium falciparum (isolate 3D7)) (UniProt Q08210); assay: PfDHODH enzyme inhibitors, primary screen, biochemical, C-terminal His tag, absorbance 600 nm (AID 1175); conditions: DCIP absorbance 600 nm, higher = more signal, called active from +8 up or from −8 down;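 note: recombinant parasite enzyme with a five histidine tag at its C terminus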
Sequence of Dihydroorotate dehydrogenase (quinone), mitochondrial (Plasmodium falciparum (isolate 3D7)) (Q08210 whole entry, looked up): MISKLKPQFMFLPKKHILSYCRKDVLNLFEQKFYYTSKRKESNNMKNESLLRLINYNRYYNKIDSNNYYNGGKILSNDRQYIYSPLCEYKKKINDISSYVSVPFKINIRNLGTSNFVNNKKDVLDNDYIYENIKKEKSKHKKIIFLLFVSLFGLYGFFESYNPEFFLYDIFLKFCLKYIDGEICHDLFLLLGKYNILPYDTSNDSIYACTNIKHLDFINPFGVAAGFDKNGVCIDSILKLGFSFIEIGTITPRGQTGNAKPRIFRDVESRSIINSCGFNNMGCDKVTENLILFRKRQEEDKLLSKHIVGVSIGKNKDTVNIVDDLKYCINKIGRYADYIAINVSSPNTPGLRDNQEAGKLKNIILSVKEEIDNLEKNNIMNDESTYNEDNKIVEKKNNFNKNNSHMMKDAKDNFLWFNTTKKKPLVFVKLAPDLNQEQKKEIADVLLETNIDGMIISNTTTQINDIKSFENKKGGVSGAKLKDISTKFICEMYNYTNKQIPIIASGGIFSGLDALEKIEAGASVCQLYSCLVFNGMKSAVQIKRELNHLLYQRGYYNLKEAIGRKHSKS

[5] = P. aeruginosa biofilm formation inhibitors, primary screen, strain PAO1, LB-PBS medium, absorbance 600 nm (AID 1176); conditions: P. aeruginosa PAO1 growth/biofilm, A600, 12 h; higher = more signal
[6] = S. cerevisiae RM11-1a growth modifiers, primary screen, strain RM11-1a, OD600, basal, 24 h (AID 1177); conditions: OD600, 24 h, higher = more signal, called active from +8 up or from −8 down;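 note: cultures grown under basal conditions with no added stressor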
[7] = E. coli acrAB mutant growth effects, primary screen, E. coli filamentation inducers, strain DRC39, OD650, 24 h (AID 1178); conditions: higher = more signal, called active from +8 up or from −8 down;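 note: growth measured as culture turbidity by optical density at 650 nm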
[8] = E. coli acrAB mutant growth effects, primary screen, E. coli filamentation inducers, strain DRC39, OD650, 48 h (AID 1179);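 note: screen aims at cell division blockers that make cells filament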; conditions: E. coli DRC39 delta-acrAB growth, higher = more signal, called active from +8 up or from −8 down
[9] = RPMI8226 myeloma cell viability, profiling panel, resazurin fluorescence, basal, 24 h, PK04 Diversity Set (AID 1180); conditions: higher = more signal;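 note: RPMI8826 multiple myeloma cell line at 5000 cells per well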
[10] = target: E3 ubiquitin-protein ligase XIAP (Homo sapiens) (UniProt P98170); assay: XIAP binders, primary screen, biophysical, small-molecule microarray, fluorescence 635 nm (AID 1181); conditions: small-molecule microarray binding, higher = more signal;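 note: score merges 667 nm emission and signal to noise over triplicate slides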
Sequence of E3 ubiquitin-protein ligase XIAP (Homo sapiens) (P98170 whole entry, looked up): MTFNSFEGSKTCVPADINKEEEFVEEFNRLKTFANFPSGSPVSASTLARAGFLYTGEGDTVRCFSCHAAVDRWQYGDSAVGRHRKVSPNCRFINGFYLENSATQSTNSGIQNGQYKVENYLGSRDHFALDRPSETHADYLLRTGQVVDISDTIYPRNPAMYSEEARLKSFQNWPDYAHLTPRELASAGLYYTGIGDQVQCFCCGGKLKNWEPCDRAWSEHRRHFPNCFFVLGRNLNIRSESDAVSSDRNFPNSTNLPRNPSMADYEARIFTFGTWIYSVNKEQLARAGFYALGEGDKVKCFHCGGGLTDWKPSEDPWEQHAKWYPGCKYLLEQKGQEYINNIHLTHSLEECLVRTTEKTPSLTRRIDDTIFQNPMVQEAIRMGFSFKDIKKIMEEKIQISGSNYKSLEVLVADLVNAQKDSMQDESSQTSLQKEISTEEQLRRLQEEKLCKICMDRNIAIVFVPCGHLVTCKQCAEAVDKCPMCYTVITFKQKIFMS

[11] = system: XIP peptide (Xip251-270) binding; assay: small-molecule binders of XIP peptide, primary screen, biochemical, small-molecule microarray, fluorescence 635/667 nm, 0.1 µg/mL protein (AID 1182); conditions: fluorescent protein binding, 635 nm, higher = more signal, called active from +8 up or from −8 down
XIP peptide (Xip251-270) = assay: small-molecule binders of XIP peptide, primary screen, biochemical, small-molecule microarray, fluorescence 635/667 nm, 0.5 µg/mL protein (AID 1183); conditions: small-molecule microarray binding, fluorescence 635 nm; higher = more signal
[12] = Plasmodium falciparum growth inhibition, primary screen, strain 3D7, DAPI fluorescence, 100 nL (AID 1184);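 note: parasites grown inside human red blood cells in medium with human serum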; conditions: P. falciparum 3D7 growth, 3 d, higher = more signal
[13] = target: Homeobox protein Hox-A13 (Mus musculus) (UniProt Q62424); assay: inhibitors of HoxA13-DNA binding, primary screen, biochemical, fluorescence polarization, labeled oligonucleotide (AID 1185); conditions: 15 min, higher = more signal, called active from +8 up or from −8 down
Sequence of Homeobox protein Hox-A13 (Mus musculus) (Q62424 whole entry, looked up): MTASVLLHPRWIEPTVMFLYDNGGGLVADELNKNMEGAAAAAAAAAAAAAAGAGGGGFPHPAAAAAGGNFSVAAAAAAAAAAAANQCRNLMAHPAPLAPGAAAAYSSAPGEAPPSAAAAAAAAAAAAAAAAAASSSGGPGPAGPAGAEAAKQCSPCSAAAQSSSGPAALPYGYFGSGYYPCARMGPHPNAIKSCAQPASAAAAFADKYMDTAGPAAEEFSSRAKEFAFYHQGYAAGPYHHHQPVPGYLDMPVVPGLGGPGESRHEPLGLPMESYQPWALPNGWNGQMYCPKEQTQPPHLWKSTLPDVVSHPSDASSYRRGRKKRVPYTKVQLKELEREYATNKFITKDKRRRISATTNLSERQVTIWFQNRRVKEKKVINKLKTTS

[14] = inhibitors of hydroxyurea-induced Chk1 phosphorylation, primary screen, imaging, HeLa, phospho-Chk1 antibody, percent positive cells (AID 1186); conditions: hydroxyurea-induced phospho-Chk1 immunofluorescence imaging, higher = more signal
[15] = inhibitors of hydroxyurea-induced Chk1 phosphorylation, primary screen, imaging, HeLa, phospho-Chk1 nuclear intensity (AID 1187); conditions: hydroxyurea-induced phospho-Chk1 immunofluorescence imaging, higher = more signal

Structure (SMILES)	z-score [1]	z-score [2]	z-score [3]	composite z-score [4]	z-score [5]	z-score [6]	z-score [7]	z-score [8]	z-score [9]	composite z-score [10]	composite z-score [11]	composite z-score (XIP peptide (Xip251-270))	z-score [12]	z-score [13]	z-score [14]	z-score [15]
O=C1O[C@@H](c2ccccc2)[C@@H](c2ccccc2)N2[C@@H](c3ccccc3OCCO)[C@]3(C(=O)Nc4ccc(C#CCCO)cc43)[C@@H](C(=O)N3CCCCCCC3)[C@H]12	0.29	0.355 (inactive)	-1.91 (inactive)	-0.452 (inactive)	1.26 (inactive)	0.753 (inactive)	-0.291 (inactive)	0.321 (inactive)	-4.5	2.45	8.49 (active)	1.02	-2.23	3.66 (inactive)	-0.333 (inactive)	-0.462 (inactive)
C=CCC(OC(C)=O)[C@@H]1[C@@H](N(Cc2cc3ccccc3o2)C(=O)Cc2ccc(F)cc2)c2cc(OCCCO)ccc2N1C(=O)c1ccc2ccccc2c1 (stereo partly drawn)	-0.081	0.615 (inactive)	0.514 (inactive)	-1.04 (inactive)	0.35 (inactive)	-0.41 (inactive)	-0.698 (inactive)	-0.649 (inactive)	0.304	0.555	-0.231 (inactive)	-0.271	1.15	-1.95 (inactive)	0.608 (inactive)	0.308 (inactive)
COCCOC(=O)N1C(=O)[C@@]2(c3cc(C#CC4=CCCCC4)ccc31)[C@H](C(N)=O)[C@H]1C(=O)O[C@H](c3ccccc3)[C@H](c3ccccc3)N1[C@@H]2c1ccccc1OCCO	-2.76	0.132 (inactive)	-4.34 (inactive)	-0.295 (inactive)	2.21 (inactive)	1.23 (inactive)	-1.4 (inactive)	-1.23 (inactive)	-5.78	0.0899	0.859 (inactive)	0.823	-2.03	-1.26 (inactive)	-0.176 (inactive)	-0.46 (inactive)
[N-]=[N+]=Nc1ccccc1[C@H]1OC(c2ccc(OCCCO)cc2)=N[C@@]1(CCS(=O)(=O)c1ccccc1)C(=O)NCCN1CCOCC1	0.3	-0.378 (inactive)	0.131 (inactive)	0.467 (inactive)	0.537 (inactive)	0.0557 (inactive)	-0.259 (inactive)	-0.264 (inactive)	0.291	0.177	0.345 (inactive)	0.868	-2.52	-5.15 (inactive)	0.392 (inactive)	0.812 (inactive)
[N-]=[N+]=NCc1ccccc1[C@@H]1OC(c2ccc(OCCCO)cc2)=N[C@]1(CCS(=O)(=O)c1ccccc1)C(=O)NCC(O)CO (stereo partly drawn)	-0.618	-0.543 (inactive)	-0.121 (inactive)	-0.716 (inactive)	0.563 (inactive)	-0.397 (inactive)	0.488 (inactive)	1.2 (inactive)	-0.471	0.0731	2.02 (inactive)	0.831	-2.26	-1.52 (inactive)	-0.519 (inactive)	-0.524 (inactive)
[N-]=[N+]=NCc1ccccc1C[C@@]1(C(=O)NCc2ccccc2)N=C(c2ccc(OCCCO)cc2)O[C@@H]1c1ccccc1N=[N+]=[N-]	0.279	0.85 (inactive)	-0.806 (inactive)	0.805 (inactive)	1.39 (inactive)	1.49 (inactive)	0.423 (inactive)	-0.335 (inactive)	-0.686	-0.11	0.047 (inactive)	0.558	-2.37	0.321 (inactive)	-0.299 (inactive)	-0.147 (inactive)
CC(C)C(=C=CC[C@H](O)c1ccc(OCCO)cc1)C[C@H](O)c1ccccn1	0.748	-1.7 (inactive)	0.143 (inactive)	-0.575 (inactive)	0.379 (inactive)	0.673 (inactive)	1.37 (inactive)	0.879 (inactive)	0.986	0.244	-0.0991 (inactive)	0.909	-2.06	-5.38 (inactive)	-0.0725 (inactive)	0.223 (inactive)
NC(N)=NCCCn1cc(CNC(=O)[C@@H](N)Cc2ccccc2)nn1	-0.686	-0.85 (inactive)	-0.433 (inactive)	-2.75 (inactive)	-0.264 (inactive)	-0.297 (inactive)	0.19 (inactive)	-0.0439 (inactive)	-0.68	0.012	0.196 (inactive)	-1.17	0.139	-1.61 (inactive)	0.262 (inactive)	-0.174 (inactive)
CCOC(=O)C[C@H]1[C@H](OC(=O)c2cc3ccccc3oc2=O)[C@@H](NC(=O)c2ccc(-c3ccccc3)cc2)c2cc(OCCCO)ccc2N1C(=O)c1ccccc1	-0.638	-1.79 (inactive)	-0.005 (inactive)	-2.74 (inactive)	-0.329 (inactive)	-0.272 (inactive)	-0.466 (inactive)	-0.878 (inactive)	-0.24	0.164	0.411 (inactive)	0.701	-1.95	0.455 (inactive)	0.443 (inactive)	0.769 (inactive)
COC(=O)[C@@]1(Cc2ccc(OC)cc2)[C@H]2c3cc(C(=O)N4CCCC4)n(Cc4c(-c5ccccc5)noc4C)c3C[C@H]2CN1C(=O)c1ccccc1	-0.338	1.63 (inactive)	-0.39 (inactive)	0.486 (inactive)	-0.526 (inactive)	1.18 (inactive)	0.343 (inactive)	-0.57 (inactive)	-0.61	-0.0048	2.97 (inactive)	0.473	-1.3	-3.25 (inactive)	-0.279 (inactive)	-0.313 (inactive)
CC(=O)NCCCC[C@@H]1NC(=O)[C@@H]2C[C@H](C(=O)NCCCC[N+](C)(C)C)[C@H](c3ccc(O)cc3)N2C1=O	-0.294	-0.0108 (inactive)	-1.23 (inactive)	-30.7 (active)	2.35 (inactive)	0.55 (inactive)	-0.0376 (inactive)	-1.1 (inactive)	-1.2	-0.168	2.41 (inactive)	0.842	-0.859	0.749 (inactive)	-0.508 (inactive)	-0.589 (inactive)
COc1cc(OC)c(C(O)C2C=CC3C(=O)N(C)C(=O)C3N2NC(=O)OC(C)(C)C)cc1Br (stereo not drawn)	-1.88	-5.3 (inactive)	-0.652 (inactive)	0.985 (inactive)	0.683 (inactive)	1.18 (inactive)	-0.143 (inactive)	-0.376 (inactive)	-0.34	0.677	-0.121 (inactive)	0.759	-0.107	-2.6 (inactive)	0.111 (inactive)	-0.0533 (inactive)
O=C1O[C@@H](c2ccccc2)[C@@H](c2ccccc2)N2[C@@H](c3ccc(O)cc3)[C@]3(C(=O)Nc4ccc(C#CC5(O)CCCCCC5)cc43)[C@@H](C(=O)NC[C@H](O)c3ccccc3)[C@H]12	0.677	-0.263 (inactive)	-0.418 (inactive)	0.409 (inactive)	0.348 (inactive)	0.417 (inactive)	-0.839 (inactive)	-0.938 (inactive)	-0.809	-0.312	0.0382 (inactive)	0.691	-0.627	-3.55 (inactive)	0.206 (inactive)	0.345 (inactive)
CCOC(=O)C1=CC[C@@H](c2ccccc2C(F)(F)F)N(S(=O)(=O)c2ccc(C)cc2)[C@H]1c1ccc(C#N)cc1	-0.0666	1.02 (inactive)	-1.39 (inactive)	-0.0408 (inactive)	1.01 (inactive)	-0.171 (inactive)	-0.534 (inactive)	0.312 (inactive)	-0.823	-0.0172	0.205 (inactive)	0.534	-2.2	-0.224 (inactive)	0.479 (inactive)	-0.581 (inactive)
O=C1OCC=C[C@H]2OC34C=CCN(c5ccc(Cl)cc5)C(=O)[C@H]3N(CCO)C(=O)[C@@H]4[C@@H]12 (stereo partly drawn)	-0.222	0.52 (inactive)	0.296 (inactive)	0.198 (inactive)	-0.401 (inactive)	0.568 (inactive)	0.973 (inactive)	1 (inactive)	0.825	-0.22	-0.0292 (inactive)	-0.457	1.05	-2.74 (inactive)	-0.435 (inactive)	-0.457 (inactive)
O=c1n(-c2ccccc2)c(=O)n2n1CC(COc1ccccc1)=C([C@H](O)CCc1ccccc1)[C@@H]2CO	-0.633	-2.28 (inactive)	-0.83 (inactive)	-1.09 (inactive)	-0.0126 (inactive)	-3.02 (inactive)	1.24 (inactive)	0.395 (inactive)	-0.0454	-0.472	0.0148 (inactive)	-0.407	-0.601	-7.77 (inactive)	-0.268 (inactive)	0.771 (inactive)
COC(=O)C(CC#Cc1ccc2c(c1)[C@]1(C(=O)N2)[C@H](c2ccccc2OCCO)N2[C@H](c3ccccc3)[C@H](c3ccccc3)OC(=O)[C@H]2[C@@H]1C(=O)NC[C@H](O)c1ccccc1)C(=O)OC	-0.248	1.61 (inactive)	-6.75 (inactive)	-4.58 (inactive)	2.09 (inactive)	2.22 (inactive)	0.405 (inactive)	0.615 (inactive)	-6.97	0.279	1.8 (inactive)	0.777	-2.22	-1.59 (inactive)	-0.124 (inactive)	-0.553 (inactive)
COc1ccc([Si](C)(C)[C@@H]2[C@@H](CC(=O)N3Cc4ccccc4C[C@H]3CO)O[C@]3(C(=O)N(Cc4cccc(N5C(=O)c6cccc7cccc5c67)c4)c4ccccc43)[C@H]2C)cc1	-0.468	0.517 (inactive)	-1.54 (inactive)	-3.83 (inactive)	1.42 (inactive)	0.618 (inactive)	0.226 (inactive)	-0.143 (inactive)	-0.711	-0.253	1.26 (inactive)	0.574	-2.59	-1.47 (inactive)	0.115 (inactive)	-0.0849 (inactive)
